# Results filed as inconclusive are left out. Some compounds were tested as several samples or in several runs, with calls that do not always agree. Calls of active or inactive are those of the source. How the source made its calls, unless noted: active means hit-call score of the fitted dose curve at least 0.9, where 1 is the maximum; inactive means score below 0.9.
# What was measured:
# [1] = CCTE_Mundy_HCI_hNP1_Casp3_7: CCTE's Caspase-Glo 3/7 Assay in human neuroprogenitor cells for Apoptosis, Mundy Lab (AID 2284240)
# Procedure, shortened: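 Neuroepithelial-lineage stem cells from WA09 embryonic cells were treated with chemicals after 40–44 h of culture. Twenty-four hours later, caspase-3/7 activation was detected luminescently after a 30 min room-temperature reagent step, with DMSO as baseline.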
# [2] = CCTE_Mundy_HCI_hNP1_CellTiter: CCTE's Cell Titer-Glo 2 Assay in human neuroprogenitor cells for Viability, Mundy Lab (AID 2284241; active means hit-call score of the fitted dose curve at least 0.9, where 1 is the maximum;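 on AC50: a hit is a drop in ATP luminescence versus DMSO meaning reduced viability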)
# Procedure, shortened: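 Measures ATP content in human neural progenitors derived from WA09 embryonic cells. Read-out at 26.5 hours after dosing, with DMSO serving as the negative control and baseline.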
# [3] = CCTE_Mundy_HCI_Cortical_Synap_Neur_Matur_NeuronCount: CCTE's Synaptogenesis and Neurite Maturation Assay in rat cortical cells for Neuron Count, Mundy Lab (AID 2284242; active means hit-call score of the fitted dose curve at least 0.9, where 1 is the maximum;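 on AC50: hits reduce neuron count versus DMSO baseline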)
# Procedure, shortened: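 Measured at DIV 12: fluorescently labelled neurons (Hoechst nuclei, MAP2) in rat primary cortical cultures, counted by high-content imaging. AraC suppressed glia from DIV 5; DMSO served as negative control.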
# [4] = read-out: Collagen III, COL3A1 (gene 1281); assay: BSK_MyoF_CollagenIII: BioMAP Diversity Plus: MyoF Assay for Collagen III Biomarker Activity (AID 2284239); conditions: primary human lung fibroblasts
# Procedure, shortened: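 Lung fibroblast culture; 24 h compound exposure; collagen III by ELISA; gain-of-signal fit vs DMSO baseline.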
# [5] = read-out: Interleukin 17F (IL17F), IL17F (gene 112744); assay: BSK_BT_xIL17F: BioMAP Diversity Plus: BT Assay for Interleukin 17F (IL17F) Biomarker Activity (AID 2284243); conditions: primary human B cells with PBMC
# Procedure, shortened: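 Secreted IL-17F, read on LumineX xMAP beads, was taken as the endpoint. Cultures combined human B cells and peripheral blood mononuclear cells, sampled 24 hours after dosing, with DMSO serving as negative control.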
# [6] = read-out: Actin alpha 1 (ACTA1), ACTA1 (gene 58); assay: BSK_MyoF_ACTA1: BioMAP Diversity Plus: MyoF Assay for Actin alpha 1 (ACTA1) Biomarker Activity (AID 2284244); conditions: primary human lung fibroblasts
# Procedure, shortened: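 MyoF fibroblast system (human lung); a-SMA quantified via ELISA at 24 h; DMSO-normalised, gain-of-signal endpoint.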
# [7] = read-out: Interleukin 2 (IL2), IL2 (gene 3558); assay: BSK_BT_xIL2: BioMAP Diversity Plus: BT Assay for Interleukin 2 (IL2) Biomarker Activity (AID 2284245); conditions: primary human B cells with PBMC
# Procedure, shortened: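 Co-cultures of primary human B cells and PBMC are treated with chemical and sampled at 24 h. IL-2 secretion is quantified by Luminex xMAP, with DMSO-treated wells as baseline.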
# [8] = read-out: Basic fibroblast growth factor (bFGF), FGF2 (gene 2247); assay: BSK_MyoF_bFGF: BioMAP Diversity Plus: MyoF Assay for Basic fibroblast growth factor (bFGF) Biomarker Activity (AID 2284246); conditions: primary human lung fibroblasts
# Procedure, shortened: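 Fibroblasts from human lung, 24 h dosing. bFGF by ELISA; gain of signal over DMSO.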
# [9] = read-out: Collagen IV, COL4A1 (gene 1282); assay: BSK_MyoF_CollagenIV: BioMAP Diversity Plus: MyoF Assay for Collagen IV Biomarker Activity (AID 2284247); conditions: primary human lung fibroblasts
# Procedure, shortened: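 Lung fibroblasts (human primary) treated with chemicals were assayed after 24 h for Collagen IV using an ELISA, with DMSO serving as negative control and baseline for a positive-direction fit.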
# [10] = read-out: Monokine induced gamma interferon (MIG), CXCL9 (gene 4283); assay: BSK_KF3CT_MIG: BioMAP Diversity Plus: KF3CT Assay for Monokine induced gamma interferon (MIG) Biomarker Activity (AID 2284248); conditions: primary human keratinocytes with fibroblasts
# Procedure, shortened: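 ELISA read-out of MIG after 24 h chemical exposure of human skin primary co-culture (keratinocytes, foreskin fibroblasts). Gain of signal relative to DMSO negative control was analysed.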
smiles,measurement,setting,value
CC(C)N(C(=O)COc1nnc(C(F)(F)F)s1)c1ccc(F)cc1,outcome,[1],inactive
same,outcome,[2],inactive
CCC(C)(C)C(=O)OC1=C(c2ccc(Cl)cc2Cl)C(=O)OC12CCCCC2,outcome,[1],inactive
same,outcome,[2],inactive
same,outcome,[3],inactive
CC1(C)C(C=C(Cl)Cl)C1C(=O)OC(C#N)c1ccc(F)c(Oc2ccccc2)c1 (stereo unspecified),AC50,[1],31.3 µM (active)
same,outcome,[1],inactive
same,outcome,[2],inactive
same,AC50,[3],49.9 µM (active)
O=C(O)COc1ccc(Cl)cc1Cl,outcome,[1],inactive
same,outcome,[2],inactive
O=[N+]([O-])/N=C1\NCCN1Cc1ccc(Cl)nc1,outcome,[1],inactive
same,outcome,[2],inactive
ClC1C(Cl)C(Cl)C(Cl)C(Cl)C1Cl (stereo unspecified),AC50,[4],30.3 µM (active)
same,outcome,[4],inactive
same,AC50,[5],20 µM (active)
same,outcome,[5],inactive
same,AC50,[6],28.5 µM (active)
same,outcome,[6],inactive
same,AC50,[7],31.9 µM (active)
same,outcome,[7],inactive
same,outcome,[8],inactive
same,outcome,[9],inactive
COP(=O)(OC)OC=C(Cl)Cl,outcome,[1],inactive
same,outcome,[2],inactive
same,AC50,[3],81.4 µM (active)
COP(=S)(OC)Oc1ccc([N+](=O)[O-])cc1,outcome,[1],inactive
same,outcome,[2],inactive
same,AC50,[3],22.1 µM (active)
O=S1OCC2C(CO1)C1(Cl)C(Cl)=C(Cl)C2(Cl)C1(Cl)Cl (stereo unspecified),AC50,[1],19.4 µM (active)
same,AC50,[2],12 µM (active)
same,AC50,[3],22.5 µM (active)
O=C(O)C(F)(F)C(F)(F)C(F)(F)C(F)(F)C(F)(F)C(F)(F)C(F)(F)F,outcome,[4],inactive
same,outcome,[1],inactive
same,outcome,[3],inactive
same,outcome,[5],inactive
same,outcome,[6],inactive
same,outcome,[7],inactive
same,outcome,[8],inactive
same,AC50,[9],31.6 µM (active) [middle of 4 runs]
same,outcome,[10],inactive
O=S(=O)(O)C(F)(F)C(F)(F)C(F)(F)C(F)(F)C(F)(F)C(F)(F)C(F)(F)C(F)(F)F,outcome,[4],inactive
same,outcome,[1],inactive
same,outcome,[2],inactive
same,outcome,[3],inactive
same,outcome,[5],inactive
same,outcome,[6],inactive
same,outcome,[7],inactive
same,outcome,[8],inactive
same,outcome,[9],inactive
same,outcome,[10],inactive
CC1(c2ccc(Oc3ccccc3)cc2)OC(=O)N(Nc2ccccc2)C1=O (stereo unspecified),outcome,[1],inactive
same,AC50,[2],10.9 µM (active)
same,AC50,[3],10.9 µM (active)
CC[C@H](C)[C@H]1O[C@]2(C=C[C@@H]1C)C[C@@H]1C[C@@H](C/C=C(\C)[C@@H](O[C@H]3C[C@H](OC)[C@@H](O[C@H]4C[C@H](OC)[C@@H](O)[C@H](C)O4)[C@H](C)O3)[C@@H](C)/C=C/C=C3\CO[C@@H]4[C@H](O)C(C)=C[C@@H](C(=O)O1)[C@]34O)O2 (tested in a mixture with another compound),AC50,[1],3.64 µM (active)
same,AC50,[2],3.34 µM (active)
same,AC50,[3],1.55 µM (active)
CNC(=O)CSP(=S)(OC)OC,outcome,[1],inactive
same,outcome,[2],inactive
same,AC50,[3],50 µM (active)
same,outcome,[3],inactive
